{"source": "PubChem BioAssay (Tox21)", "note": "Results filed as inconclusive are left out. Entries that show only a call come without a potency. Calls of active or inactive are those of the source. The call rests on the fitted dose curve. Potency means the concentration at half of the fitted maximal effect.", "data": [{"target": "5-hydroxytryptamine receptor 2A (Homo sapiens) (UniProt P28223)", "sequence (P28223 whole entry, looked up)": "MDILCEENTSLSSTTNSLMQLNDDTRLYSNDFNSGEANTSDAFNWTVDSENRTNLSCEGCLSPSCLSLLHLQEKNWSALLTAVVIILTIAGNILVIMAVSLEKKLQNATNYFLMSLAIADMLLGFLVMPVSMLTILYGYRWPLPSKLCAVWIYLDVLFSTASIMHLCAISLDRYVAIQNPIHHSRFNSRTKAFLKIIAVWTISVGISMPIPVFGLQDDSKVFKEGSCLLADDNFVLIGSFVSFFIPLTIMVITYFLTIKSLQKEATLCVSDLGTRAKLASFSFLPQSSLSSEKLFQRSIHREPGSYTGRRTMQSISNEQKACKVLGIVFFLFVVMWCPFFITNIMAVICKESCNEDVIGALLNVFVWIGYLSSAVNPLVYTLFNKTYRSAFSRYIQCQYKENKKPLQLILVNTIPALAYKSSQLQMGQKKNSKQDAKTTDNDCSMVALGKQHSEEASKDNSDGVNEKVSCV", "assay": "5-hydroxytryptamine receptor 2A (HTR2A) small molecule agonists, cell-based qHTS assay (AID 1963587); further: nearly all actives have a fitted effect of over 30% in size", "conditions": "HTR2A-CHO cells, calcium flux fluorescence, agonist mode; series mostly up to 76.8 µM", "text": "National Center for Advancing Translational Sciences [NCATS]\nDivision of Preclinical Innovation [DPI]\nU.S. Environmental Protection Agency [EPA]\nNational Institutes of Environmental Health Sciences [NIEHS]\nNational Toxicology Program [NTP]\nU.S. Food and Drug Administration [FDA]\nThe HTR2A receptor is a subtype of the 5-HT2 receptor that belongs to the serotonin receptor family and is a G protein-coupled receptor (GPCR). The HTR2A-CHO cell line stably expressing human 5-hydroxytryptamine receptor 2A (HTR2A) can be used for screening agonists of interactions between 5-HT2 and its ligands. The HTR2A-CHO calcium flux assay is a homogeneous fluorescence-based assay for detecting the intracellular calcium level using FDSS kinetic plate reader system.\nHTR2A-CHO cells were dispensed at 2000 cells/3uL/well in 1536-well black-clear bottom plates using a Multidrop Dispenser. After the assay plates were incubated at a 37 C/5% CO2 incubator for 18 h, 3 uL of Dye Loading Buffer was transferred to the assay plate by a Flying Reagent Dispenser. The assay plates were incubated at 37 C for 1h. For agonist mode, 23 nL of compounds dissolved in DMSO, positive controls or DMSO only was transferred to the assay plate by a pin tool. The fluorescence intensity in the plates was measured using FDSS 7000EX kinetic plate reader for 2 min at 1 sec intervals.", "values": [{"smiles": "O=C(O)c1ccc(Cl)cc1Cl", "Potency": "inactive"}, {"smiles": "CCC(O)C(C)(C)C", "note": "(stereo not given)", "Potency": "inactive"}, {"smiles": "C/C=C(\\C)C(=O)OCC/C=C\\CC", "Potency": "inactive"}, {"smiles": "C=C/C(C)=C/C/C=C(\\C)CCC=C(C)C", "Potency": "inactive"}, {"smiles": "c1ccc(CNc2ncnc3nc[nH]c23)cc1", "Potency": "inactive"}, {"smiles": "CC(C)CC(=O)C1C(=O)c2ccccc2C1=O", "Potency": "inactive"}, {"smiles": "O=C(CCCl)NCCc1ccccc1", "Potency": "inactive"}, {"smiles": "CCCCCN=C(N)N/N=C/c1c[nH]c2ccc(OC)cc12", "Potency": "0.0107 µM (active)"}, {"smiles": "CN1C(C)(C)CCCC1(C)C", "Potency": "inactive"}, {"smiles": "CCCCCCCCCC(=O)N(C)C", "Potency": "inactive"}, {"smiles": "CC(C)(C)C(=O)Oc1ccc(S(=O)(=O)Nc2ccccc2C(=O)NCC(=O)O)cc1", "Potency": "inactive"}, {"smiles": "CC(C)C(=O)OCc1cccc(OC(=O)[C@@H]2N3C(=O)[C@@H](NC(=O)Cc4ccccc4)[C@H]3SC2(C)C)c1", "Potency": "inactive"}, {"smiles": "CN1CCN(C2=Nc3ccccc3Sc3ccc(Cl)cc32)CC1", "Potency": "inactive"}, {"smiles": "O=P(O)(O)OCC(O)CO", "note": "(stereo not given)", "Potency": "inactive"}, {"smiles": "c1cc(N(CC2CO2)CC2CO2)ccc1Cc1ccc(N(CC2CO2)CC2CO2)cc1", "note": "(stereo not given)", "Potency": "inactive"}, {"smiles": "CC(C)(C)c1cccc(O)c1", "Potency": "inactive"}, {"smiles": "C=CCOc1nc(OCC=C)nc(OCC=C)n1", "Potency": "inactive"}, {"smiles": "Cc1cc(S(=O)(=O)O)ccc1N=Nc1c(O)ccc2ccccc12", "Potency": "inactive"}, {"smiles": "CN(C)C/C=C(/c1ccc(Br)cc1)c1cccnc1", "Potency": "inactive"}, {"smiles": "CCCCCCCCCCCCCCCCOP(=O)([O-])OCC[N+](C)(C)C", "Potency": "inactive"}, {"smiles": "CC(=O)C=O", "Potency": "inactive"}, {"smiles": "O=C=Nc1cccc(C(F)(F)F)c1", "Potency": "inactive"}, {"smiles": "O=C(O)c1cccc(O)c1", "Potency": "inactive"}, {"smiles": "CCCCC(CC)(CO)CO", "Potency": "inactive"}, {"smiles": "CCCCCCCCCCCCCCCCCCO", "Potency": "inactive"}, {"smiles": "CC(C)(C)C1CCC(=O)CC1", "Potency": "inactive"}, {"smiles": "CCCCCCCCCCCC(=O)N(CC)CC", "Potency": "inactive"}, {"smiles": "N#Cc1cscn1", "Potency": "inactive"}, {"smiles": "CCCC(c1cc(C(C)(C)C)c(O)cc1C)c1cc(C(C)(C)C)c(O)cc1C", "Potency": "9.89 µM (active)"}, {"smiles": "Cc1c(C(=O)NCCO)[n+](=O)c2ccccc2n1[O-]", "Potency": "inactive"}, {"smiles": "C#CC(C)N(C)C(=O)Nc1ccc(Cl)cc1", "note": "(stereo not given)", "Potency": "inactive"}, {"smiles": "CCCCCCCC[N+](CCCCCCCC)(CCCCCCCC)CCCCCCCC", "Potency": "inactive"}, {"smiles": "C=CCN1CCc2nc(N)sc2CC1", "Potency": "6.01 µM (active)"}, {"smiles": "Cc1occc1C(=O)Nc1ccc(C(=O)N2CCC(F)(F)/C(=C\\C(=O)N3CCC(N4CCCCC4)CC3)c3ccccc32)cc1", "Potency": "inactive"}, {"smiles": "CCc1cccc(C)c1N(C(=O)CS(=O)(=O)O)C(C)COC", "note": "(stereo not given)", "Potency": "inactive"}, {"smiles": "C[C@H](O)C(=O)Nc1c(I)c(C(=O)NC(CO)CO)c(I)c(C(=O)NC(CO)CO)c1I", "Potency": "inactive"}, {"smiles": "COCCOCC(OC)OC", "Potency": "inactive"}, {"smiles": "CCOC(=O)Cn1cccc1-c1nc(-c2ccc(OC)cc2)c(-c2ccc(OC)cc2)s1", "Potency": "inactive"}, {"smiles": "CC(=O)Nc1ccc(OCC(O)CNC(C)C)cc1", "note": "(stereo not given)", "Potency": "inactive"}, {"smiles": "CC(C)(C)C(=O)CC(=O)C(C)(C)C", "Potency": "inactive"}]}]}
